“And” between values parts separate entries of the source, which are not always exact repeats. Identical values can stand only once. The panel holds about 83,000 compounds, 20% with a hit somewhere; the sample as a whole holds those more often.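 Percent growth is the endpoint: 0 to 100 indicates growth inhibition (40 means 60% inhibition), 0 means no net growth, and negative values indicate cell death.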 Unmarked numbers belong to inactive results. The source made the active and inactive calls.

The test has as its system ACHN renal. Nature of the test: NCI-60 one-dose screen, 48 h (100 = growth as untreated, 0 = no growth, -100 = all killed). To be noted: 10 µM unless noted. The procedure:
Growth inhibition of the ACHN human tumor cell line is measured as a screen for anti-cancer activity. Cells are grown in 96 well plates and exposed to the test compound for 48 hours. Compounds are tested at a single concentration, which is 10^-5 M for most compounds. The reported endpoint is percent growth (GI% or GIPRCNT), where numbers from 0 - 100% represent growth inhibition, and numbers from -100% - 0 represent cell death. For example, a value of 40 represents 60% growth inhibition. A value of 0 means no net growth occurred over the course of the experiment. A value of -40 indicates 40% of cells at the beginning of the experiment died by the end of the experiment. A value of -100 means all cells are dead at the end of the experiment.
NCI-60 Human Tumor Cell Lines Screen was performed using the standard one-dose NCI protocol, which is described in more detail at https://dtp.cancer.gov/discovery_development/nci-60/default.htm.
Compounds with GIPRCNT values below 10 were considered active. Activity score was based on GIPRCNT using the following formula: […]
Score is 0 for GIPRCNT values of 100 or above, 50 for GIPRCNT values of 0, and 100 for GIPRCNT values of -100.
Turning to `O=C(/C=C/C=C/c1ccc2c(c1)OCO2)N1CCCCC1`, the growth was 106%.

As for `CC(=O)c1cc2ccccc2o1`, the growth was 101%.

For `Cc1ccc(NC(=S)N/C=C(\c2ccccc2)S(=O)Cc2ccccc2)c(C)c1` (stereo not given), the growth is 103%.

In the case of `CCN(C)c1ccccc1`, the growth is 103%.

Regarding `COc1cc(NCCCCCCCNC(C)C)c2nccc(C)c2c1`, the growth was 91.8% and 67.3%.

Turning to `COc1ccc2oc3c(ccc[n+]3C)c(=O)c2c1`, the growth was 99.1%.

Regarding `COc1ccc(-n2[nH]c3c(cnc4ccccc43)c2=O)cc1`, the growth is 95.9% and 107%.

As to `Clc1ccc(/C=C/c2ccc3ccccc3n2)cc1`, the growth is 55.8% and 93.3% and 83%.

On to `Clc1ccc2c(c1)N(C1CCCN(Cc3ccccc3)C1)c1ccccc1S2` (stereo not given), for which the growth is 52.5%.

Consider `COc1ccc(CCl)c(C)c1OC`, for which the growth was 110%.

Regarding `COc1ccc(CCNC(=S)NN)cc1OC`, the growth is 102%.

On to `Nc1nc(-c2ccccn2)cc(-c2cc(-c3ccccn3)nc(N)n2)n1`, for which the growth was 110%.

In the case of `COC1C(OC(N)=O)C(O)C(Oc2ccc3c(O)c(NC(=O)c4ccc(O)c(CC=C(C)C)c4)c(=O)oc3c2C)OC1(C)C` (stereo not given), the growth is 23.8% and 101%.

With `O=C1C(=O)c2ccccc2C(O)=C1CC=C(Cl)Cl`, the growth is 52.6% and 65%.

Consider `CC(=O)Nc1cscc1NC(C)=O`, for which the growth was 96.3%.

Take `C/C(CC(C)C)=N/NC(N)=S`: the growth was 98.3%.

For `O=c1[nH]nnc2cc(Cl)ccc12`, the growth was 97.6% and 101%.

Turning to `Cc1c(Cl)cc(Cl)c(N)c1Cl`, the growth was 115%.

Regarding `NC(=O)Cc1nc(O)cc(=O)[nH]1`, the growth is 107%.

`N#Cc1c(N)nc2c(c(-c3ccc(Cl)cc3)nn2-c2ccccc2)c1C#N`: the growth is 86.9% [100 µM].

Regarding `O=P(O)(O)OC1C(OP(=O)(O)O)C(OP(=O)(O)O)C(OP(=O)(O)O)C(OP(=O)(O)O)C1OP(=O)(O)O.[Cu+2]` (stereo not given), the growth was 99.7%.

As to `CCN(CC)C(=S)SCCO`, the growth is 111%.

As for `CC(C)(C)OC(=O)c1ccc(NCc2cc(O)ccc2O)cc1`, the growth is -67.3% (active).

For the molecule `C/C=C/C(=O)OCCCCCCCCCCCC`, the growth was 103%.

As to `O=COCCCc1ccccc1`, the growth was 110%.

Regarding `CCCC(=O)Oc1ccc2ccccc2c1`, the growth was 99%.

As to `CCCC(=O)Oc1ccc(CC)cc1`, the growth was 107%.

With `CCc1ccc(OC(=O)CCl)cc1`, the growth is 102%.

Regarding `Cc1cccc(Cl)c1N`, the growth is 108%.

In the case of `CCn1c2ccc(N(C)C)cc2c2cc(N(C)C)ccc21`, the growth was 99.9%.

For the molecule `CS(=O)(=O)c1nsc(N)n1`, the growth was 107%.

Regarding `N#Cc1c[nH]n2ccnc12`, the growth is 112%.

Consider `Nc1ccccc1SC1CC(=O)N(c2ccc(I)cc2)C1=O` (stereo not given), for which the growth is 86%.

Regarding `COC(=O)c1nc(N)nc(C(=O)OC)c1C(=O)c1ccc(F)cc1`, the growth is 116%.

For the molecule `O=C(O)Cc1cc(=O)[nH]n(-c2ccccc2)c1=O`, the growth was 105%.

For the molecule `O=C(O)c1ccc2c3ccc(C(=O)O)c4c(C(=O)O)ccc(c5ccc(C(=O)O)c1c25)c43`, the growth is 107%.

As to `CCN(CC)CCO/N=C1\CC(c2ccc(OC)c(OC)c2)Oc2ccccc21` (stereo not given), the growth was 101%.

Take `NCCSSC/C=C\CSSCCN`: the growth was 110%.

On to `COC(=O)CCOc1ccccc1`, for which the growth is 91.8%.

Take `O=C(c1ccccc1)C1(Br)CCCCC1`: the growth is 100%.

Source of the values: PubChem BioAssay (NCI).
